The values below come from PubChem BioAssay (Tox21).

Activity calls are given as the source filed them. A call without a number means that no potency is given here. The call rests on the fitted dose curve; in most records, active means well fitted curve in the direction sought with a large enough effect in the repeat runs; inconclusive means weak or mixed curves; inactive means flat fitted curve, though single readings scatter. Non-standard residues stand in square brackets, D forms with d. Residues, ends and D or L forms follow the SMILES beside them. Orn = NCCC[C@H](N)C(=O)O

A short description of this experiment: qHTS assay to test for compound auto fluorescence at 460 nm (blue) in HepG2 cells (AID 720687). As to conditions: autofluorescence 405/460 nm, 1 h; series mostly up to 46 µM. From the text:
U.S. Tox21 Program National Center for Advancing Translational Sciences [NCATS] NIH Chemical Genomics Center [NCGC] U.S. Environmental Protection Agency [EPA] National Institutes of Environmental Health Sciences [NIEHS] National Toxicology Program [NTP] U.S. Food and Drug Administration [FDA] Tox21 Assay Overview: Compound auto fluorescence often interferes with screening of the compound library against various biological targets and signaling pathways. Some of these compounds may have fluorophoric properties. Such properties may interfere with the assay outputs resulting in false positives and/or negatives. To decrease such complications and ensure the compound activities are relevant in terms of biological response, the Tox21 10K compound library was screened for auto fluorescence. From the fluorophores used as reporter signals in our screening assays, the auto fluorescence equivalencies of compounds against three fluorophores have been evaluated: Triamterene, Fluorescein and Rose Bengal sodium for blue, green and red fluorescence, respectively. The fluorescence intensities were measured using Excitation/Emission wavelengths at 405/460nm, 485/535nm and 540/590nm for blue, green and red labels, respectively. This assay includes the blue fluorescence data.
Tox21 Assay Protocol Summary: 2,000 HepG2 cells in 5 uL of culture medium (MEM containing 10% FBS) per well were dispensed into black wall/clear bottom 1536-well plates using a Multidrop Combi Dispenser (ThermoFisher Scientific, Waltham, MA). The assay plates were incubated overnight at 37 C to allow cell attachment to the well bottom, followed by the transfer of 23 nL compound or DMSO vehicle by a pintool work station (Kalypsys , San Diego, CA). After the assay plates were incubated for 1 hr at 37 C and 5% CO2, fluorescence intensities in the assay plates were measured by an Envision (PerkinElmer, Shelton, CT) plate reader using three labels for measuring blue, green and red fluorescence at […] 460, 535 and 590 nm respectively.
On to `O=C1c2ccccc2CN2C(=O)c3ccccc3CN12`, for which the Potency result was “inactive”. `CC1CCCC(C)N1NC(=O)c1ccc(Cl)c(S(N)(=O)=O)c1` (stereo not given): the Potency result is “inactive”.

As for `CNCCC=C1c2ccccc2CCc2ccccc21`, the Potency entry was “inactive”. Turning to `CCOc1ccc(NC(=S)Nc2ccc(OCC)cc2)cc1`, the Potency entry was “inactive”.

Take `CSCC[C@H](NC(=O)[C@H](Cc1ccc(OS(=O)(=O)O)cc1)NC(=O)[C@@H](N)CC(=O)O)C(=O)NCC(=O)N[C@@H](Cc1c[nH]c2ccccc12)C(=O)N[C@@H](CCSC)C(=O)N[C@@H](CC(=O)O)C(=O)N[C@@H](Cc1ccccc1)C(N)=O`: the Potency entry was “inactive”. `C/C=C/C1=C(C(=O)O)N2C(=O)[C@@H](NC(=O)[C@H](N)c3ccc(O)cc3)[C@H]2SC1`: the Potency entry is “inactive”. The entry for `CC[C@@H](C(=O)[C@@H](C)[C@@H](O)[C@H](C)CCc1ccc(C)c(O)c1C(=O)O)[C@H]1O[C@](CC)([C@H]2CC[C@](O)(CC)[C@H](C)O2)C[C@@H]1C` is “inactive”. In the case of `CO/N=C(\C(=O)N[C@@H]1C(=O)N2C(C(=O)O)=C(CSc3nc(C)c(CC(=O)O)s3)CS[C@H]12)c1csc(N)n1`, the Potency entry was “inactive”. With `O=C(O)Cc1nn(Cc2ccc(Br)cc2F)c(=O)c2ccccc12`, the Potency entry is “inactive”. For the molecule `COc1cc2c(cc1OC)[C@@H](Cc1cc(OC)c(OC)c(OC)c1)[N+](C)(CCCOC(=O)CC/C=C/CCC(=O)OCCC[N+]1(C)CCc3cc(OC)c(OC)cc3[C@H]1Cc1cc(OC)c(OC)c(OC)c1)CC2` (stereo not given in full), the Potency result is “inactive”. The entry for `CC(C)C[C@@H]1NC(=O)[C@H](CCCN)NC(=O)[C@H](C(C)C)NC(=O)[C@@H]2CCCN2C(=O)[C@@H](Cc2ccccc2)NC(=O)[C@H](CC(C)C)NC(=O)[C@H](CCCN)NC(=O)[C@H](C(C)C)NC(=O)[C@@H]2CCCN2C(=O)[C@@H](Cc2ccccc2)NC1=O` (cyclo(V[Orn]L[dF]PV[Orn]L[dF]P)) is “inactive”; for `O=C(O)c1cc(O)c2c(c1)[C@H]([C@H]1c3cc(C(=O)O)cc(O)c3C(=O)c3c(O[C@@H]4O[C@H](CO)[C@@H](O)[C@H](O)[C@H]4O)cccc31)c1cccc(O[C@@H]3O[C@H](CO)[C@@H](O)[C@H](O)[C@H]3O)c1C2=O` it is “inactive”; for `CN1CCN(CCCN2c3ccccc3Sc3ccc(C(F)(F)F)cc32)CC1` it is “inactive”. With `CCCCCCCCCCCCCC(=O)OCC(COP(=O)([O-])OCC[N+](C)(C)C)OC(=O)CCCCCCCCCCCCC` (stereo not given), the Potency entry was “inactive”. The result for `CC(C)CCC[C@@H](C)[C@H]1CC[C@H]2[C@@H]3CC[C@@H]4C[C@H](O)CC[C@]4(C)[C@H]3CC[C@]12C` reads “inactive”; that for `Cc1c(O)c(=O)ccn1C`, “inactive”; that for `CC12CCC(C1)C(C)(C)C2=O` (stereo not given), “inactive”. On to `CC12CCC(C[N+](C)(CCC[N+](C)(C)C)C1)C2(C)C` (stereo not given), for which the Potency result is “inactive”.

For the molecule `CC(O)(c1ccc(Cl)cc1)c1ccc(Cl)cc1`, the Potency result was “inactive”. For `O=C(O)COc1ccccc1/C=N/NC(=O)c1ccncc1`, the Potency result was “inactive”. On to `S=C1NC=NC2N=CNC12` (stereo not given), for which the Potency result was “inactive”. On to `C[C@H]1O[C@@H](O[C@H]2CC[C@@]3(C)[C@H](CC[C@@H]4[C@@H]3C[C@@H](O)[C@]3(C)[C@@H](C5=CC(=O)OC5)CC[C@]43O)C2)C[C@H](O)[C@@H]1O[C@H]1C[C@H](O)[C@H](O[C@H]2C[C@H](O)[C@H](O[C@@H]3O[C@H](CO)[C@@H](O)[C@H](O)[C@H]3O)[C@@H](C)O2)[C@@H](C)O1`, for which the Potency entry was “inactive”.

Take `CCCCC[C@H](O)/C=C/[C@@H]1[C@@H](C/C=C\CCCC(=O)O)[C@@H](O)C[C@H]1O`: the Potency entry is “inactive”. Take `OCC1(CO)COC(C(Cl)(Cl)Cl)OC1`: the Potency result is “inactive”. The result for `NCC1CCC(C(=O)O)CC1` (stereo not given) reads “inactive”; that for `CCCCC/C=C\C=C\C(=O)OCC`, “inactive”; that for `N[C@@H](Cc1ccc(O)c(O)c1)C(=O)O`, “inactive”. `CN(C[C@@H](CC[N+]12CCC(C3CCCCC3)(CC1)CC2)c1ccc(Cl)c(Cl)c1)C(=O)c1cc(C(F)(F)F)cc(C(F)(F)F)c1`: the Potency entry is “inactive”. For `Cc1cc(=O)c(C(=O)N[C@@H](C(=O)N[C@@H]2C(=O)N3C(C(=O)O)=C(CSc4nnnn4C)CS[C@H]23)c2ccc(O)cc2)c[nH]1`, the Potency result is “inactive”. The result for `COc1ccc(/C=C/C(=O)O)cc1` reads “inactive”; that for `O=S(=O)(O)CC(S)CS` (stereo not given), “inactive”; that for `OCl`, “inactive”. For the molecule `C=C1C(=C/C=C2\CCC[C@]3(C)[C@@H]([C@H](C)CCCC(C)C)CC[C@@H]23)C[C@@H](O)C[C@@H]1O`, the Potency entry is “inactive”. As for `C=CC[N@@+]12CC[C@@]34c5ccccc5N5/C=C6/[C@H]7C[C@H]8[C@@]9(CC[N@@+]8(CC=C)C/C7=C/CO)c7ccccc7N(/C=C(/[C@@H](C[C@@H]31)/C(=C\CO)C2)[C@H]54)[C@@H]69`, the Potency entry was “inactive”. The entry for `C=CCc1cc(S(=O)(=O)c2ccc(O)c(CC=C)c2)ccc1O` is “inactive”; for `CCC1OC(=O)C[C@@H](O)[C@H](C)[C@@H](O[C@@H]2O[C@H](C)C[C@H](N(C)C)[C@H]2O)[C@@H](CC=O)C[C@@H](C)C(=O)/C=C/[C@]2(C)OC2C1C` (stereo not given in full) it is “inactive”. The result for `O=P(O)(O)OP(=O)(O)OP(=O)(O)O` reads “inactive”; that for `CCC(O)c1ccccc1` (stereo not given), “inactive”; that for `CCOC(=O)[C@H](CCc1ccccc1)N[C@@H](C)C(=O)N1[C@H](C(=O)O)C[C@H]2CCCC[C@@H]21`, “inactive”. `CN1CC[C@H](c2c(O)cc(O)c3c(=O)cc(-c4ccccc4Cl)oc23)[C@H](O)C1`: the Potency result is “inactive”.
